Some structures have more than one record in an assay (separate samples or runs), and their calls can disagree. Active and inactive are the calls of the source. Rule for the calls: active = hit-call score of the fitted dose curve at least 0.9, where 1 is the maximum; inactive = score below 0.9.
Legend:
[1] = ATG_GLI_CIS: Attagene CIS-FACTORIAL HepG2 Assay for human Zinc Finger Protein GLI1 (AID 2282945); conditions: HepG2, Attagene cis-factorial reporter mRNA, GLI element; actives raise or lower the signal
Outline: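 Bidirectional curve fits relative to DMSO, using reporter mRNA levels from RT-PCR plus capillary electrophoresis. Cells were HepG2 transiently carrying cis-regulated reporter constructs, harvested 24 h after dosing.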

[2] = ATG_ISRE_CIS: Attagene CIS-FACTORIAL HepG2 Assay for human Interferon Regulatory Factor 1 (IRF1) binding to an Interferon-Stimulated Response Element (ISRE) (AID 2282948); conditions: HepG2 ISRE cis-reporter (Attagene), mRNA transcription readout; actives raise or lower the signal
Outline: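 Signal reflects induction or loss of ISRE-linked reporter mRNA in transiently transfected HepG2 cells after a 24 h treatment, detected by fluorescent RT-PCR fragments on capillary electrophoresis and normalised to DMSO.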

[3] = ATG_M_32_CIS: Attagene CIS-FACTORIAL HepG2 Assay for M32 Transcription Factor (Internal Marker) (AID 2282949); conditions: HepG2 Attagene cis-factorial M32 reporter, mRNA; actives raise or lower the signal;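 note: background control marker of the multiplexed CIS panel rather than a real target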
Outline: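 HepG2 transfectants (cis-regulated reporter transcription units) dosed 24 h. Reporter mRNA by RT-PCR plus CE, analysed as gain or loss relative to DMSO.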

[4] = ATG_M_06_CIS: Attagene CIS-FACTORIAL HepG2 Assay for M06 Transcription Factor (Internal Marker) (AID 2282950); conditions: HepG2 Attagene CIS-FACTORIAL M06 internal marker reporter; actives raise or lower the signal
Outline: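 Cells (HepG2, transiently carrying cis-driven reporter units) receive chemical for 24 h before RNA isolation. Reporter cDNA is PCR-amplified, FAM-labelled by primer extension, HpaI-digested and sized on a capillary analyser.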

[5] = biological target: Hypoxia-inducible factor 1-alpha (Homo sapiens) (UniProt Q16665); experiment: ATG_HIF1a_CIS: Attagene CIS-FACTORIAL HepG2 Assay for human Hypoxia Inducible Factor 1 (HIF1A) (AID 2282951); conditions: HepG2 Attagene cis-factorial HIF1a reporter transcription; actives raise or lower the signal
Sequence of Hypoxia-inducible factor 1-alpha (Homo sapiens) (Q16665 whole entry, looked up): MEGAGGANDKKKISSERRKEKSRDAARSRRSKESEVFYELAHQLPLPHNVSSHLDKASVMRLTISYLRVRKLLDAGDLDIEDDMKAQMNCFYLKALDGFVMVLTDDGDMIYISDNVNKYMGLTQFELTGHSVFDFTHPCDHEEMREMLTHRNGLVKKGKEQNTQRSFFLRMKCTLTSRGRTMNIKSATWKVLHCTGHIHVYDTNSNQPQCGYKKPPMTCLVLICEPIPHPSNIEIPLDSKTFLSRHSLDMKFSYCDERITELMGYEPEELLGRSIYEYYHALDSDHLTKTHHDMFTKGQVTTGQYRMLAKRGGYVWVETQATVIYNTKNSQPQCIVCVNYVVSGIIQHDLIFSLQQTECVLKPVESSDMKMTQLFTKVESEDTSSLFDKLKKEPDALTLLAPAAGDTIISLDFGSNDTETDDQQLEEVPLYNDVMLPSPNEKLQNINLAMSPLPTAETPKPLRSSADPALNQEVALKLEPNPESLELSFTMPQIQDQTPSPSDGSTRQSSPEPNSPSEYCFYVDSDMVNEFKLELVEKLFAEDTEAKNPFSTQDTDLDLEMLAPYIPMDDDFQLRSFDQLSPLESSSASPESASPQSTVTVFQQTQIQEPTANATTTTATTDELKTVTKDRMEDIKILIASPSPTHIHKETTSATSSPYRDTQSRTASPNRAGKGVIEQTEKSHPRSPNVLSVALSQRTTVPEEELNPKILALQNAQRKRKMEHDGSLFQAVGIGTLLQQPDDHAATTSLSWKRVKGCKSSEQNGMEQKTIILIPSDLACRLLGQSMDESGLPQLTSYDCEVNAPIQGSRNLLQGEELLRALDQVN
Outline: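 Endogenous-TF cis reporter readout, human HepG2 cells, 24 h incubation; mRNA detected via RT-PCR and capillary electrophoresis fluorescence; DMSO-normalised bidirectional fitting.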

[6] = biological target: Hepatocyte nuclear factor 6 (Homo sapiens) (UniProt Q9UBC0); experiment: ATG_HNF6_CIS: Attagene CIS-FACTORIAL HepG2 Assay for human Hepatocyte Nuclear Factor 6 (HNF6) (AID 2282952); conditions: HepG2 Attagene cis-factorial HNF6 reporter transcription; actives raise or lower the signal
Sequence of Hepatocyte nuclear factor 6 (Homo sapiens) (Q9UBC0 whole entry, looked up): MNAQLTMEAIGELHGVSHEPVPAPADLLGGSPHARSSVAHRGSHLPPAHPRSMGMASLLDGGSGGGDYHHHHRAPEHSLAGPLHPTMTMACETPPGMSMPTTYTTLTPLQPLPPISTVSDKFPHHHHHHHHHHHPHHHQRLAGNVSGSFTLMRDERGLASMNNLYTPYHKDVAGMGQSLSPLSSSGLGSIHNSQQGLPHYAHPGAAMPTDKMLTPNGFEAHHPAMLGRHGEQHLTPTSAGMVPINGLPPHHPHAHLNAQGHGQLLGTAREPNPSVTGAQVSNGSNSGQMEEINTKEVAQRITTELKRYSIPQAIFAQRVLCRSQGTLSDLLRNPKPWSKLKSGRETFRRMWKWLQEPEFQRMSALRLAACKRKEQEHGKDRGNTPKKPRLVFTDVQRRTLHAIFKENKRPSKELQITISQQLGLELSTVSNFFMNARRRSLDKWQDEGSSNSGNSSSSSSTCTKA
Outline: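 Endogenous transcription factor activity in human HepG2 liver cells was captured through cis-regulated reporter constructs. After 24 h treatment, reporter mRNA was measured by RT-PCR with capillary electrophoresis, and activity was fitted in both directions relative to DMSO.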

[7] = ATG_MRE_CIS: Attagene CIS-FACTORIAL HepG2 Assay for human Metal Responsive Element (MRE) (AID 2282954); conditions: HepG2 MRE cis-reporter transcription, Attagene multiplex; actives raise or lower the signal
Outline: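 Endogenous MRE-dependent transcription read as reporter mRNA in transiently transfected human HepG2 cells at 24 h. RNA reverse-transcribed, PCR-amplified, labelled and resolved by capillary electrophoresis; gain or loss relative to DMSO.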

[8] = biological target: Paired box protein Pax-6 (Homo sapiens) (UniProt P26367); experiment: ATG_Pax6_CIS: Attagene CIS-FACTORIAL HepG2 Assay for human Paired Box 6 (PAX6) (AID 2282956); conditions: HepG2 CIS-FACTORIAL PAX6 reporter transcription, RNA readout; actives raise or lower the signal
Sequence of Paired box protein Pax-6 (Homo sapiens) (P26367 whole entry, looked up): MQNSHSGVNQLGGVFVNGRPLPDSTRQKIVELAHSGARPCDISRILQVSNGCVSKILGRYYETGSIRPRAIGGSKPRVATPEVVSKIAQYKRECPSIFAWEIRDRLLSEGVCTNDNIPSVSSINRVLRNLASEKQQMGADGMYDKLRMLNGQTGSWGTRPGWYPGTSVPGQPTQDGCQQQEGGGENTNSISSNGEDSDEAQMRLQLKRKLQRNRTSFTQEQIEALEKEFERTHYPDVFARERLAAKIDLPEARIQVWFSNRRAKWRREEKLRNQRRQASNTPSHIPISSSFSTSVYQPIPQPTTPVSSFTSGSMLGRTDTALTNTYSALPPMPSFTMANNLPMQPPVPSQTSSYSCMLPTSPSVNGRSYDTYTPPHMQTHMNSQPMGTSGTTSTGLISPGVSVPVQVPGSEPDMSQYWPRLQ
Outline: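 Values derive from bidirectional curve fitting of reporter mRNA signal relative to DMSO. HepG2 cells bearing transfected cis-regulated MRTUs were exposed for 24 h; transcripts were read by RT-PCR and capillary electrophoresis.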

[9] = ATG_PXRE_CIS: Attagene CIS-FACTORIAL HepG2 Assay for human Pregnane X Receptor Element (PXRE) (AID 2282957); conditions: HepG2 Attagene CIS-FACTORIAL PXRE reporter, mRNA; actives raise or lower the signal
Outline: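 Endogenous transcription factor activity in HepG2 was gauged through induction of reporter mRNA driven by a cis-regulating promoter element, sampled 24 h post-treatment. Activity was fitted in both directions against DMSO negative control.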

[10] = ATG_RORE_CIS: Attagene CIS-FACTORIAL HepG2 Assay for human RAR-related Orphan Receptor Element (RORE) (AID 2282959); conditions: HepG2 Attagene cis-factorial RORE reporter, mRNA; actives raise or lower the signal
Outline: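 Measured here: transcript induction of a cis-regulated reporter in HepG2 cells transiently transfected via FuGene 6. After 24 h, RNA was processed by RT-PCR and fluorescent capillary electrophoresis; DMSO defined baseline activity.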

[11] = ATG_Sox_CIS: Attagene CIS-FACTORIAL HepG2 Assay for human SRY-box transcription factor (SOX) (AID 2282960); conditions: HepG2 Attagene cis-factorial SOX reporter, mRNA; actives raise or lower the signal
Outline: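 Using transiently transfected HepG2 cells, reporter transcription driven by cis elements was assessed 24 h after dosing. Signal was fluorescence of capillary-separated RT-PCR products, with DMSO defining baseline activity.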

[12] = biological target: Transcription factor Sp1 (Homo sapiens) (UniProt P08047); experiment: ATG_Sp1_CIS: Attagene CIS-FACTORIAL HepG2 Assay for human Specificity Protein 1 (Sp1) (AID 2282961); conditions: HepG2 Sp1 cis-reporter transcription, actives raise or lower the signal
Sequence of Transcription factor Sp1 (Homo sapiens) (P08047 whole entry, looked up): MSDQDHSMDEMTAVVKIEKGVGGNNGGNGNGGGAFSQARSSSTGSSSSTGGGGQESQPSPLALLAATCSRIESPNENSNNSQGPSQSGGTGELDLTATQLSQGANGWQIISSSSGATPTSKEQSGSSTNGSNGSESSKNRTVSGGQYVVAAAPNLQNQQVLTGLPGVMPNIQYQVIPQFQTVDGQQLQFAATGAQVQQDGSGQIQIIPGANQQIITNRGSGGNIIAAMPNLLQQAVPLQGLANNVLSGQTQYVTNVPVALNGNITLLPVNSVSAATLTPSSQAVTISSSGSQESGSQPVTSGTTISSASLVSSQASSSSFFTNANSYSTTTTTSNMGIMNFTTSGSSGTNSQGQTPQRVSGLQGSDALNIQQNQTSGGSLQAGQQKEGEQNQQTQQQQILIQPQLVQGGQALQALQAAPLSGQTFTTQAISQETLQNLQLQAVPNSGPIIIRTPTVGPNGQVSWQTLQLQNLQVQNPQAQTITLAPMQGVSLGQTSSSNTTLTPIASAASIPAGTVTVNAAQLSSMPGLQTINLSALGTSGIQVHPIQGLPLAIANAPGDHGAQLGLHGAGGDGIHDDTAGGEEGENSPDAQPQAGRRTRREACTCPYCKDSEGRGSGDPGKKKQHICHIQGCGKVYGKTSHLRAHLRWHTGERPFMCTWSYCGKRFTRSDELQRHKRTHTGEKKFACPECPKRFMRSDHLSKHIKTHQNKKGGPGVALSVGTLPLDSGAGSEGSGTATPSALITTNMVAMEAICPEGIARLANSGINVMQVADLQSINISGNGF
Outline: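 After transient transfection of HepG2 cells with cis-promoter reporter units and 24 h chemical treatment, reporter transcripts were quantified by RT-PCR and capillary electrophoresis fluorescence. Gain- and loss-of-signal fitted against DMSO.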

[13] = ATG_SREBP_CIS: Attagene CIS-FACTORIAL HepG2 Assay for human Sterol Regulatory Element Binding (SREBP) (AID 2282962); conditions: HepG2 Attagene cis-factorial SREBP reporter, mRNA; actives raise or lower the signal
Outline: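 Values derive from bidirectional curve fitting with DMSO as baseline. The underlying measurement is reporter mRNA from cis-element-regulated units in transiently transfected HepG2, quantified by RT-PCR and capillary electrophoresis after 24 h exposure.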

[14] = biological target: Signal transducer and activator of transcription 3 (Homo sapiens) (UniProt P40763); experiment: ATG_STAT3_CIS: Attagene CIS-FACTORIAL HepG2 Assay for human Signal Transducer and Activator of Transcription 3 (STAT3) (AID 2282963); conditions: HepG2, Attagene cis-factorial STAT3 reporter transcription; actives raise or lower the signal
Sequence of Signal transducer and activator of transcription 3 (Homo sapiens) (P40763 whole entry, looked up): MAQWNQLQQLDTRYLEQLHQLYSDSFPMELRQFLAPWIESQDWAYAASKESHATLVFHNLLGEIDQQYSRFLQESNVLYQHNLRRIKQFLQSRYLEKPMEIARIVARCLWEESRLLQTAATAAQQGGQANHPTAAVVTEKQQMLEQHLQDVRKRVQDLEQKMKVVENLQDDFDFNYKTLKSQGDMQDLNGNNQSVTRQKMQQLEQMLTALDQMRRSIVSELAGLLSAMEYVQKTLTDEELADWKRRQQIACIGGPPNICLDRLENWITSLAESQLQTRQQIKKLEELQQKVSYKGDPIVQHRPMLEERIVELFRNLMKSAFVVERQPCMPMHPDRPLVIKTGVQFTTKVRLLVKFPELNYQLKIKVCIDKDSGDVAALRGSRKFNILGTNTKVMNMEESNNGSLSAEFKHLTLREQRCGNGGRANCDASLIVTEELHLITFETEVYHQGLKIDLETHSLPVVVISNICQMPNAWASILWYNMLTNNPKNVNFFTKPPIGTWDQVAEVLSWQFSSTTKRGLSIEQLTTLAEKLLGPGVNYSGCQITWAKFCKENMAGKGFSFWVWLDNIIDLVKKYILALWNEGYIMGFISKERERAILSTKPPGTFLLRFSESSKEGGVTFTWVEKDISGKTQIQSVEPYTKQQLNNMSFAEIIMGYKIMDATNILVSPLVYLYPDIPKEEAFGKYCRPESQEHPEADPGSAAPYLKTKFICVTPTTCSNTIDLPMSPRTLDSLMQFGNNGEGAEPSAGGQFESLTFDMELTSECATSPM
Outline: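 Readout is reporter transcript quantified by RT-PCR and capillary electrophoresis, with 6-FAM primer extension and HpaI digestion. Total RNA is taken 24 h after dosing transiently transfected HepG2 carrying cis-regulated reporter units. Bidirectional fit against DMSO.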

[15] = ATG_TA_CIS: Attagene CIS-FACTORIAL HepG2 Assay for human TA Basal Promoter (AID 2282964); conditions: HepG2 Attagene CIS-factorial TA basal promoter reporter; actives raise or lower the signal
Outline: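 Background internal-marker endpoint from a 52-component HepG2 cis-reporter panel. Cells treated 24 h; reporter transcripts quantified via RT-PCR and CE fluorescence against DMSO baseline.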

[16] = ATG_GRE_CIS: Attagene CIS-FACTORIAL HepG2 Assay for human Glucocorticoid Response Elements (GRE) (AID 2282947); conditions: HepG2 GRE cis-reporter, Attagene multiplex mRNA; actives raise or lower the signal
Outline: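 Reporter transcripts read by RT-PCR with capillary electrophoresis fluorescence after a 24 h chemical exposure of HepG2 cells transiently transfected with multiple cis-element reporter units. Gain or loss fitted against DMSO.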

[17] = biological target: Heat shock factor protein 1 (Homo sapiens) (UniProt Q00613); experiment: ATG_HSE_CIS: Attagene CIS-FACTORIAL HepG2 Assay for human Heat Shock Transcription Factor 1 (HSE) (AID 2282953); conditions: HepG2 HSE cis-reporter, Attagene RNA transcription; actives raise or lower the signal
Sequence of Heat shock factor protein 1 (Homo sapiens) (Q00613 whole entry, looked up): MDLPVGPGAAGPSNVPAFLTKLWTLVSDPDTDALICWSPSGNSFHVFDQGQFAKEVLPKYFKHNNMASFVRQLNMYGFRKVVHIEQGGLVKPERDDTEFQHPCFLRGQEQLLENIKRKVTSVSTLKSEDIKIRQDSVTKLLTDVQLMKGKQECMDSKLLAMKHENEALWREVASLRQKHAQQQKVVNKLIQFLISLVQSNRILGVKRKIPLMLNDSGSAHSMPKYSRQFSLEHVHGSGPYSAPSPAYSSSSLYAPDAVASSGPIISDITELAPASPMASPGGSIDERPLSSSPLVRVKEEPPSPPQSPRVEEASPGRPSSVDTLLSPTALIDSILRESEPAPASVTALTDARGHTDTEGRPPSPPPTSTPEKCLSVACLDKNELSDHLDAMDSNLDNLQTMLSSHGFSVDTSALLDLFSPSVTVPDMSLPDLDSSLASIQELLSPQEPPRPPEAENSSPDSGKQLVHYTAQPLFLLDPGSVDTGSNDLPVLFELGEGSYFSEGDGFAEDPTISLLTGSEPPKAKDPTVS
Outline: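 Liver-derived HepG2 cells carry transiently introduced multiple reporter units governed by cis promoters. Reporter RNA measured 24 h post-dose through reverse transcription, PCR amplification, fluorescent labelling and capillary electrophoresis, normalised to DMSO.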

[18] = ATG_PPRE_CIS: Attagene CIS-FACTORIAL HepG2 Assay for human Peroxisome Proliferator-activated Response Element (PPRE) (AID 2282958); conditions: HepG2 PPRE cis-element reporter, Attagene transcription factor profiling; actives raise or lower the signal
Outline: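 After human HepG2 hepatoma cells were transiently transfected with cis-promoter reporter constructs, they were exposed to test chemicals for 24 hours. Reporter RNA was then reverse-transcribed, PCR-amplified, FAM-labeled, HpaI-digested and quantified by capillary electrophoresis.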

[19] = ATG_PBREM_CIS: Attagene CIS-FACTORIAL HepG2 Assay for human Phenobarbital-responsive Enhancer Module (PBREM) (AID 2282955); conditions: HepG2 PBREM cis-reporter, Attagene multiplexed transcription; actives raise or lower the signal
Outline: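 Readout: reporter mRNA, fluorescent RT-PCR fragments separated by capillary electrophoresis. System: HepG2 transiently transfected with cis-regulated reporter units. Exposure: 24 h. Analysis: bidirectional, DMSO baseline.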

Measured: AC50

O=C(O)CF
active: [9] 100 µM
inactive: [1] | [2] | [3] | [4] | [5] | [6] | [7] | [8] | [9] | [10] | [11] | [12] | [13] | [14] | [15]

Nc1ccc(Cl)cc1
not listed: [19]
inactive: all other assays above

O=C(O)C(Cl)Cl
not listed: [6] | [19]
inactive: all other assays above

CCC1(c2ccccc2)C(=O)N=C(O)NC1=O (configuration not stated)
active: [9] 100 µM
not listed: [16]
inactive: all other assays above

CC(Cl)(Cl)C(=O)O
not listed: [19]
inactive: all other assays above

CCOP(=S)(Oc1ccc([N+](=O)[O-])cc1)c1ccccc1 (configuration not stated)
active: [9] 1.22 µM | [13] 27.2 µM
not listed: [6] | [10] | [16] | [17]
inactive: all other assays above

Cc1ccc(O)cc1C
not listed: [6] | [16] | [18]
inactive: all other assays above

c1cc2c3c(cccc3c1)CC2
inactive: all assays above

— PubChem BioAssay (EPA / NIEHS)
